The record followed here is PubChem BioAssay (Tox21).

Unmarked numbers belong to inactive results. Results filed as inconclusive are left out. Entries that show only a call come without a potency. The source made the active and inactive calls. Calls come from the whole dose curve; as a rule, active = well fitted curve in the direction sought with a large enough effect in the repeat runs; inconclusive = weak or mixed curves; inactive = no such curve, though single readings can be large; an effect the other way counts as inactive or inconclusive.

Tested on in the first assay: not listed separately
Briefly: Caspase-3/7 induction in CHO-K1 cells by small molecules, qHTS assay (AID 1346980). Note: nearly all actives have a fitted effect of over 15% in size. The note with it: CHO-K1 caspase-3/7 induction, Caspase-Glo luminescence, 17 h; series mostly up to 92.4 µM. In short, it runs like this:
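Wild-type CHO-K1 cells exposed to compounds for 17hr at 37 C, 5% CO2. Caspase-3/7 activity then measured by Caspase-Glo 3/7 luminescence after 30min at room temperature.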
Take `C=C[Si]1(C)O[Si](C)(C=C)O[Si](C)(C=C)O[Si](C)(C=C)O1` (stereo not drawn): the Potency result is “inactive”.

In the case of `Nc1ccccc1Nc1ccccc1`, the Potency entry was “inactive”.

Turning to `Cc1ccccc1CCO`, the Potency result was “inactive”.

Turning to `c1ccc(CN(Cc2ccccc2)Cc2ccccc2)cc1`, the Potency result was “inactive”.

Regarding `N#Cc1ccc(CC(=O)c2cccc(C(F)(F)F)c2)cc1`, the Potency result is “inactive”.

On to `Cc1cc(N)n(-c2ccccc2)n1`, for which the Potency entry is “inactive”.

On to `CCc1c(C)[nH]c2c1C(=O)C(CN1CCOCC1)CC2` (stereo not drawn), for which the Potency result is “inactive”.

In the case of `CC(C)(C(=O)O)c1ccc(C(O)CCCN2CCC(C(O)(c3ccccc3)c3ccccc3)CC2)cc1` (stereo not drawn), the Potency result is “inactive”.

Consider `CC(C)C/C=C(\C=O)c1ccccc1`, for which the Potency entry is “inactive”.

With `Nc1ncnc2c1ncn2[C@@H]1O[C@H](CO)[C@@H](O)[C@H]1O`, the Potency entry is “inactive”.

For the compound `CC(C)CCCCCOC(=O)CS`, the Potency entry is “inactive”.

On to `CC1(COc2ccc(CC3SC(=O)NC3=O)cc2)CCCCC1` (stereo not drawn), for which the Potency result was “inactive”.

`CCc1ccc(C(=O)C(C)CN2CCCCC2)cc1` (stereo not drawn): the Potency result is “inactive”.

As for `O=C(Cl)c1ccc(F)c(Cl)c1`, the Potency entry is “inactive”.

For the compound `Cc1ccc2ccccc2c1[N+](=O)[O-]`, the Potency result was “inactive”.

In the case of `C[C@H]1C[C@H]2[C@@H]3CCC4=CC(=O)C=C[C@]4(C)[C@@]3(F)[C@@H](O)C[C@]2(C)[C@@]1(O)C(=O)COP(=O)(O)O`, the Potency entry was “inactive”.

`CC(=O)OCC(=O)[C@@]1(O)CC[C@H]2[C@@H]3CCC4=CC(=O)C=C[C@]4(C)[C@@]3(F)[C@@H](O)C[C@@]21C`: the Potency entry was “inactive”.

Regarding `CCN(CC)CC(=O)OCC(=O)[C@@]1(O)CC[C@H]2[C@@H]3CCC4=CC(=O)CC[C@]4(C)[C@H]3[C@@H](O)C[C@@]21C`, the Potency result was “inactive”.

For `O=C(O)c1ccc2c(c1)nc(C(=O)NC1CCN(C3CC3)CC1)n2Cc1cc(-c2ccc(Cl)s2)on1`, the caspase-3/7 activation is 9.35% [at 19 µM].

For `O=C(Nc1ccccc1)c1cc([N+](=O)[O-])ccc1Cl`, the Potency result is “inactive”.

For the compound `CC(C)(C)c1ccc(CCC=O)cc1`, the Potency result is “inactive”.

Tested on in the next assay: not listed separately
Briefly: Caspase-3/7 induction in HepG2 cells by small molecules, qHTS cell viability counter screen (AID 1346981). Note: nearly all actives have a fitted effect of over 30% in size. Particulars: CellTiter-Fluor fluorescence, 17 h; series mostly up to 92.4 µM. Summed up: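 HepG2, WT, 2,000 cells/well; 5 hr pre-incubation 37 C/5% CO2; compound pin-transferred from DMSO; 16 hr exposure; CellTiter-Fluor, 1 hr; fluorescence read.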
A general note: In qHTS, concentration-response curves come from the screen itself.
Take `Cc1ccccc1CCO`: the Potency result is “inactive”.

Turning to `c1ccc(CN(Cc2ccccc2)Cc2ccccc2)cc1`, the Potency result was “inactive”.

Turning to `N#Cc1ccc(CC(=O)c2cccc(C(F)(F)F)c2)cc1`, the Potency entry was “inactive”.

With `Cc1cc(N)n(-c2ccccc2)n1`, the Potency entry is “inactive”.

For `COc1cc(CNC(=O)CCCC/C=C/C(C)C)ccc1O`, the Potency entry was “inactive”.

Take `CCc1c(C)[nH]c2c1C(=O)C(CN1CCOCC1)CC2` (stereo not drawn): the Potency entry is “inactive”.

With `CC(C)(C(=O)O)c1ccc(C(O)CCCN2CCC(C(O)(c3ccccc3)c3ccccc3)CC2)cc1` (stereo not drawn), the Potency result is “inactive”.

In the case of `COc1ccc(CN(CCN(C)C)c2ncccn2)cc1`, the Potency result was “inactive”.

`O=C(C1CCCCC1)N1CC(=O)N2CCCc3ccccc3C2C1` (stereo not drawn): the Potency entry was “inactive”.

`CC(CN=Cc1ccccc1O)N=Cc1ccccc1O` (stereo not drawn): the Potency result was “inactive”.

Consider `Nc1ncnc2c1ncn2[C@@H]1O[C@H](CO)[C@@H](O)[C@H]1O`, for which the Potency result is “inactive”.

On to `CC(C)CCCCCOC(=O)CS`, for which the Potency result was “inactive”.

For the compound `Cc1ccc(S(=O)(=O)NC(=O)NC2CCCC2)cc1`, the Potency entry is “inactive”.

As to `CC1(COc2ccc(CC3SC(=O)NC3=O)cc2)CCCCC1` (stereo not drawn), the Potency entry was “inactive”.

For the compound `COc1ccc(C(=O)c2ccc(C)cc2)c(O)c1`, the Potency entry was “inactive”.

As to `Cc1c(N=C=O)cccc1N=C=O`, the Potency entry is “inactive”.

Consider `Clc1nc2ccccc2nc1Cl`, for which the Potency result is “inactive”.

As for `c1ccc(CCNc2nc(-c3ccccc3)cs2)cc1`, the Potency entry was “inactive”.

With `CCc1ccc(C(=O)C(C)CN2CCCCC2)cc1` (stereo not drawn), the Potency result was “inactive”.

Consider `O=C(OC1C[C@H]2CC[C@@H](C1)[N+]21CCCC1)C(O)(c1ccccc1)c1ccccc1` (stereo partly drawn), for which the Potency result is “inactive”.

For `Cc1ccc2ccccc2c1[N+](=O)[O-]`, the Potency entry was “inactive”.

Consider `C[C@H]1C[C@H]2[C@@H]3CCC4=CC(=O)C=C[C@]4(C)[C@@]3(F)[C@@H](O)C[C@]2(C)[C@@]1(O)C(=O)COP(=O)(O)O`, for which the Potency result was “inactive”.

As for `CC(=O)OCC(=O)[C@@]1(O)CC[C@H]2[C@@H]3CCC4=CC(=O)C=C[C@]4(C)[C@@]3(F)[C@@H](O)C[C@@]21C`, the Potency entry is “inactive”.

For `CCN(CC)CC(=O)OCC(=O)[C@@]1(O)CC[C@H]2[C@@H]3CCC4=CC(=O)CC[C@]4(C)[C@H]3[C@@H](O)C[C@@]21C`, the Potency entry is “inactive”.

In the case of `O=C(O)c1ccc2c(c1)nc(C(=O)NC1CCN(C3CC3)CC1)n2Cc1cc(-c2ccc(Cl)s2)on1`, the activity change, negative = cytotoxicity was 3.23% [at 19 µM].

For the compound `O=C(O)c1cc(C(=O)O)cc([N+](=O)[O-])c1`, the Potency entry is “inactive”.

As to `Cc1cc(SC2=C(O)C[C@@](CCc3ccc(N)cc3)(C(C)C)OC2=O)c(C(C)(C)C)cc1CO`, the Potency result was “inactive”.

In the case of `O=C(Nc1ccccc1)c1cc([N+](=O)[O-])ccc1Cl`, the Potency result was “inactive”.

As to `CC(C)(C)c1ccc(CCC=O)cc1`, the Potency result was “inactive”.

In the case of `CCCCCC1CCC(=O)O1` (stereo not drawn), the Potency entry was “inactive”.

Turning to `CCOCCn1c(N2CCCN(C)CC2)nc2ccccc21`, the Potency result was “inactive”.

Regarding `C[C@H](CN1CCCC1)C(=O)c1ccc(C(F)(F)F)cc1`, the Potency entry was “inactive”.

Take `Sc1nc(S)nc(S)n1`: the Potency entry was “inactive”.

For the compound `Cc1cc(C)c(C)c(O)c1`, the Potency result was “inactive”.

`COc1ccc(/C=C/S(=O)(=O)NC(=O)c2ccc(C)cc2Cl)cc1`: the Potency result was “inactive”.

In the next assay the target is Nuclear receptor subfamily 1 group I member 2 (Homo sapiens) (UniProt O75469). Nature of the assay: Human pregnane X receptor (PXR) small molecule agonists, qHTS assay (AID 1346982). Note: nearly all actives have a fitted effect of over 35% in size. Note: potency is the fitted concentration of half-maximal effect. Particulars: PXR-Luc HepG2, CYP3A4 luciferase reporter, 24 h; series mostly up to 92.4 µM. In short, it runs like this: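 Luciferase signal from ONE-Glo (30 min, room temperature) measured activation of hPXR-driven CYP3A4 reporter expression in PXR-Luc HepG2 cells treated with compounds for 24 hr at 37 C.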
Sequence of Nuclear receptor subfamily 1 group I member 2 (Homo sapiens) (O75469 whole entry, looked up): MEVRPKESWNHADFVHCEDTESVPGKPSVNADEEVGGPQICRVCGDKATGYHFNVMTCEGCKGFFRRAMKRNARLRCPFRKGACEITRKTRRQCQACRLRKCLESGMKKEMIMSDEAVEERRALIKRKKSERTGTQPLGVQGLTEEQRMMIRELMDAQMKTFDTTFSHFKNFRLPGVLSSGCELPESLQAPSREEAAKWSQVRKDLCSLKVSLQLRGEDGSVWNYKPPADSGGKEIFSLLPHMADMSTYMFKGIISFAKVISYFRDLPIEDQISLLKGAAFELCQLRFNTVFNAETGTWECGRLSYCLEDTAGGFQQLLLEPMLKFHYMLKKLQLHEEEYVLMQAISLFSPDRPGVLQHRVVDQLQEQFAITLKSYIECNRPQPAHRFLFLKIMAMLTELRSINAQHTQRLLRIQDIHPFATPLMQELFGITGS
Take `Nc1ccccc1Nc1ccccc1`: the Potency is 19.4 µM (active).

As to `Cc1ccccc1CCO`, the Potency result was “inactive”.

As to `c1ccc(CN(Cc2ccccc2)Cc2ccccc2)cc1`, the Potency is 30.6 µM (active).

For the compound `COc1cc(CNC(=O)CCCC/C=C/C(C)C)ccc1O`, the Potency was 33.5 µM (active).

Regarding `CC(C)(C(=O)O)c1ccc(C(O)CCCN2CCC(C(O)(c3ccccc3)c3ccccc3)CC2)cc1` (stereo not drawn), the Potency entry was “inactive”.

Turning to `COc1ccc(CN(CCN(C)C)c2ncccn2)cc1`, the Potency entry is “inactive”.

For `O=C(C1CCCCC1)N1CC(=O)N2CCCc3ccccc3C2C1` (stereo not drawn), the Potency was 7.5 µM (active).

In the case of `CC(C)C/C=C(\C=O)c1ccccc1`, the Potency was 30.6 µM (active).

In the case of `CC(CN=Cc1ccccc1O)N=Cc1ccccc1O` (stereo not drawn), the Potency result is “inactive”.

As for `Cc1ccc(S(=O)(=O)NC(=O)NC2CCCC2)cc1`, the Potency result is “inactive”.

With `COc1ccc(C(=O)c2ccc(C)cc2)c(O)c1`, the Potency is 11 µM (active).

Consider `Cc1c(N=C=O)cccc1N=C=O`, for which the Potency result was “inactive”.

As to `Clc1nc2ccccc2nc1Cl`, the Potency is 61.8 µM (active).

As to `c1ccc(CCNc2nc(-c3ccccc3)cs2)cc1`, the Potency was 3.76 µM (active).

Consider `O=C(Cl)c1ccc(F)c(Cl)c1`, for which the Potency result was “inactive”.

As to `O=C(OC1C[C@H]2CC[C@@H](C1)[N+]21CCCC1)C(O)(c1ccccc1)c1ccccc1` (stereo partly drawn), the Potency result was “inactive”.

With `CC(=O)OCC(=O)[C@@]1(O)CC[C@H]2[C@@H]3CCC4=CC(=O)C=C[C@]4(C)[C@@]3(F)[C@@H](O)C[C@@]21C`, the Potency entry was “inactive”.

Regarding `O=C(O)c1ccc2c(c1)nc(C(=O)NC1CCN(C3CC3)CC1)n2Cc1cc(-c2ccc(Cl)s2)on1`, the activation was -32.3% [at 19 µM].

With `O=C(O)c1cc(C(=O)O)cc([N+](=O)[O-])c1`, the Potency entry is “inactive”.

As to `Cc1cc(SC2=C(O)C[C@@](CCc3ccc(N)cc3)(C(C)C)OC2=O)c(C(C)(C)C)cc1CO`, the Potency is 30.6 µM (active).

Turning to `O=C(Nc1ccccc1)c1cc([N+](=O)[O-])ccc1Cl`, the Potency is 61.1 µM (active).

`CC(C)(C)c1ccc(CCC=O)cc1`: the Potency entry is “inactive”.

In the case of `CCCCCC1CCC(=O)O1` (stereo not drawn), the Potency entry is “inactive”.

`C[C@H](CN1CCCC1)C(=O)c1ccc(C(F)(F)F)cc1`: the Potency was 26.6 µM (active).

`Sc1nc(S)nc(S)n1`: the Potency result is “inactive”.

For `Cc1cc(C)c(C)c(O)c1`, the Potency entry was “inactive”.

As for `COc1ccc(/C=C/S(=O)(=O)NC(=O)c2ccc(C)cc2Cl)cc1`, the Potency was 27.3 µM (active).
